TIM10 inh – growth inhibitors of isogenic TIM10 control yeast, primary screen, counter-screen for tim10-1 yeast inhibitor project, luminescence, uHTS; inhibition, % at 10 µM; 330,000 compounds, 1.4% hits; S. cerevisiae TIM10 strain growth, BacTiter-Glo luminescence, 24 h; AID 463195, 2010;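 active = inhibition of 40% or more at the single tested concentration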;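 also: wild-type TIM10 isogenic control strain grown at permissive 25 °C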
tim10-1 inh – growth inhibitors of tim10-1 mutant yeast, primary screen, luminescence, uHTS; S. cerevisiae tim10-1 ts strain growth, BacTiter-Glo, 24 h; 330,000 compounds, 2.2% hits; inhibition, % at 20 µM;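 active = inhibition of at least 40%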;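 also: mutant grown at 25 °C; 0% = DMSO wells with yeast and 100% = wells holding no yeast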
tim23-1 inh – growth inhibitors of tim23-1 mutant yeast, primary screen, luminescence, uHTS | S. cerevisiae tim23-1 growth, BacTiter-Glo luminescence, 24 h | inhibition, % at 20 µM | 330,000 compounds, 1.3% hits | AID 463212, 2010;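 active = growth inhibition of the mutant yeast at or above 50%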;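 also: temperature-sensitive mutant grown at 25 °C; plate controls were DMSO-treated mutant yeast for no effect and medium wells lacking yeast for full effect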
PfHsp90 yeast 2 – growth inhibition of PfHsp90-expressing yeast, primary screen, antimalarial PfHsp90 inhibitor project, S. cerevisiae, BacTiter-Glo luminescence, single point, set 2. BacTiter-Glo ATP, 48 h; yeast lacking PDR1 and PDR3 efflux regulators. inhibition, % at 9.4 µM. 310,000 compounds, 0.32% hits. AID 504621, 2011;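 active = every replicate shows inhibition above about 80%, whatever the replicate mean, limit read from the data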;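 also: 0% = DMSO neutral controls and 100% = 20 µM radicicol positive controls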
NLRP3 yeast inh – NALP3 inflammasome inhibitors in reconstituted yeast, primary screen, luminescence, uHTS; Yeast reconstituted NLRP3/ASC/caspase-1, beta-gal luminescence, 24 h; inhibition, % at 10 µM; 330,000 compounds, 0.39% hits; AID 2825, 2010;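 active = inhibition of 50% or more; inactive = inhibition below 50%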;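 also: plate controls were induced DMSO wells for no effect and uninduced yeast grown without galactose for full effect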
NALP1 yeast inh – NALP1 inflammasome inhibitors in reconstituted yeast, colorimetric, S. cerevisiae, triplicate retest; AID 2071, 2009; S. cerevisiae NALP1/ASC/caspase-1 growth, X-gal OD620, 72 h; inhibition, % at 10 µM; 280,000 compounds, 0.61% hits; in the data active = inhibition mostly above about 24%, no sharp cut-off; inactive = mostly below about 32%
tim10-1 conf – growth inhibitors of tim10-1 mutant yeast, confirmation, single concentration, luminescence, S. cerevisiae; inhibition, % at 20 µM; S. cerevisiae tim10-1 ts strain growth, BacTiter-Glo, 24 h; 7,400 compounds, 56% hits; shares compounds with tim10-1 inh;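 active = inhibition of yeast growth at or above a set limit in either of two repeat tests at 20 µM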;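 also: tim10-1 mutant grown at permissive 25 °C to find synthetic lethal compounds; 0% = DMSO yeast wells and 100% = medium wells without yeast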
Numbers without * were called inactive; . = no result shown. A selection: hits, their analogues and other compounds. The true share with any hit is near 4.2%.

SMILES | TIM10 inh | tim10-1 inh | tim23-1 inh | PfHsp90 yeast 2 | NLRP3 yeast inh | NALP1 yeast inh | tim10-1 conf
COCCCn1c(=O)c2ccccc2n(Cc2ccccc2C)c1=O | 15.6 | 11.4 | 11.5 | 0.5 | -33.2 | 6.9 | .
COc1ccc(/C=C/C(=O)c2oc3ccc(F)cc3c2C)cc1 | 26.8 | 40.9* | 29.1 | 13.9 | -0.8 | 13.4 | 31.4*
Cc1ccc(N=CC2=C(O)CC(C)(C)CC2=O)nc1 | -3.0 | 7.6 | 1.0 | -29.7 | 10.3 | -3.1 | .
O=C(Cc1cccs1)N/N=C\c1ccc([N+](=O)[O-])s1 | -42.3 | -63.6 | 1.8 | -58.2 | 24.9 | 13.8 | .
CC(=O)Nc1ccc(SCC(=O)Nc2cc(C(C)(C)C)nn2-c2ccccc2)cc1 | 8.4 | 21.5 | 18.3 | 3.0 | 0.2 | 10.5 | .
CN(C)C(=C(C#N)C#N)N1CCN(c2ccc(Cl)c(Cl)c2)CC1 | 7.8 | 41.9* | 26.6 | -13.4 | -15.3 | -6.4 | 10.4
O=C(O)CCN1C(=O)/C(=C\c2ccncc2)SC1=S | 8.5 | 6.3 | 8.2 | 30.1 | 13.8 | 9.6 | .
Cc1noc(C)c1CNCc1ccccc1 | 6.0 | 42.1* | 20.7 | -0.6 | 7.0 | 22.1 | 6.8
CC(C)(C)C1CCc2c(sc(NC(=O)CSc3ncn[nH]3)c2C#N)C1 (centres undefined) | 22.9 | 40.1* | 37.6 | 7.0 | 20.9 | -64.8 | 12.4
CCn1c(-c2cc(Br)cc(OC)c2O)nc2cc(S(=O)(=O)N(C)C)ccc21 | 19.0 | 42.6* | 16.5 | . | -7.3 | 20.1 | 15.5
Cc1ccc2c(c1)C(=O)N1[C@H]3c4cc(Cl)ccc4OC[C@@H]3[C@H](c3ccccc3)[C@]1(C)C(=O)N2 | 5.7 | 20.9 | 37.4 | -79.0 | -3.1 | . | .
COc1ccc(CNc2cccc3[nH]c(C(F)(F)F)nc23)cc1 | 28.8 | 43.2* | 40.2 | 1.5 | 20.8 | 8.6 | 24.9
C=C1/C(=C\C=C2/CCC[C@]3(C)[C@@H]([C@H](C)/C=C/[C@@H](O)C4CC4)CC[C@@H]23)C[C@@H](O)C[C@@H]1O | 9.9 | 44.0* | 41.5 | . | 48.0 | . | 26.2
OCCCCNCc1ccc(OCc2ccccc2Cl)cc1 | -5.1 | 33.6 | -7.1 | -21.1 | 32.1 | 18.2 | .
CCCCOP(=O)(c1ccc(N(C)C)cc1)C(O)c1ccccc1F (centres undefined) | 30.7 | 42.6* | 24.4 | -33.1 | 0.0 | 32.6 | 20.9
CCOC(=O)Cc1nnc2c(Nc3ccc(Cl)cc3)nc3nonc3n12 | 30.1 | 50.5* | 48.6 | -13.4 | -16.8 | 28.0 | 33.2*
O=C(Oc1ccc(Br)cc1C(=S)N1CCCCC1)c1cc([N+](=O)[O-])cc([N+](=O)[O-])c1 | 36.2 | 51.1* | 46.3 | -5.8 | 12.6 | 26.1 | 31.1
CSc1nc(N(C)C)nc(N(C)C#N)n1 | -0.9 | -4.3 | -5.8 | 19.0 | 22.9 | -10.4 | .
Cc1ccc(Sc2ncnc3onc(C)c23)cc1 | 5.6 | 41.2* | 31.6 | . | 42.8 | -8.8 | 21.0
O=C(c1cnn(C(=O)c2ccco2)c1)c1cc(F)ccc1O | 7.4 | -3.6 | 39.2 | 8.4 | -1.4 | . | .
O=C(Nc1nonc1-c1ccc(F)cc1)c1ccco1 | 0.6 | 12.3 | 2.7 | -4.5 | -4.9 | 9.8 | .
CC(C)c1cc(C(=O)O)c2cnn(C(C)C)c2n1 | -9.2 | -9.6 | 12.5 | -2.5 | -4.6 | -14.1 | .
O=C(Nc1nnc(C2CCCCC2)s1)c1ccco1 | 23.6 | 44.8* | 31.6 | -28.1 | 13.5 | 20.4 | 34.7*
Cc1ccc(-c2csc3ncnc(N4CCN(c5ccccc5O)CC4)c23)cc1 | -7.4 | 44.2* | 43.9 | -19.0 | 10.6 | 15.6 | 5.4
O=C(c1ccccc1Br)N1CCN(c2ccccc2)CC1 | 0.7 | 85.5* | 26.7 | . | 2.6 | 0.0 | 15.3
SMILES | TIM10 inh | tim10-1 inh | tim23-1 inh | PfHsp90 yeast 2 | NLRP3 yeast inh | NALP1 yeast inh | tim10-1 conf
CCOC(=O)c1c(N)sc2c(OC)c(Br)ccc12 | 32.0 | 58.3* | 39.0 | 13.5 | 34.4 | 9.2 | 45.4*
Cc1nnc(NC(=O)C2COc3ccccc3O2)s1 (centres undefined) | 3.8 | 4.9 | 10.3 | . | -3.6 | 8.0 | .
CC(NC(=O)CNC(=O)c1ccc2c(c1)OCO2)c1ccc(S(N)(=O)=O)cc1 (centres undefined) | 7.4 | -12.8 | 2.9 | 7.6 | 0.8 | . | .
C=CCc1ccc(O)c(-c2ccc(O)c(CC=C)c2)c1 | 34.4 | 45.4* | 47.4 | -49.1 | -6.0 | 2.4 | 48.1*
COc1ccccc1CCNC(=O)C1CCC(=O)N(C2CCCCCC2)C1 (centres undefined) | -2.2 | 5.2 | 21.5 | -4.1 | 12.5 | 11.9 | .
O=C(NCc1ccco1)c1cc(-c2cccc(Cl)c2)on1 | -17.4 | -2.5 | 15.2 | -52.0 | 32.4 | -18.6 | .
N/C(=N\OC(=O)c1cccc([N+](=O)[O-])c1)c1ccccn1 | 30.9 | 41.6* | 23.5 | 10.4 | 19.0 | -4.4 | 11.9
O=C(CSc1ccc2ccccc2n1)N/N=C/c1ccc(O)cc1 | 7.0 | 0.6 | 19.7 | 17.4 | 11.9 | 7.9 | .
Nc1nc(-c2ccccc2)c(N=Nc2ccccc2Cl)s1 | 38.4 | 54.7* | 26.2 | -15.0 | 37.1 | 24.8 | 26.8
COc1ccc(-c2csc(NC(=O)C3CCN(C(=O)c4ccc(F)cc4)CC3)n2)cc1OC | 11.1 | 18.8 | 24.0 | 3.8 | 4.0 | -4.8 | .
COc1ccc(N2CCN(C(=O)COC(=O)CCOc3ccccc3C)CC2)cc1 | 26.8 | 42.6* | 18.0 | 2.0 | 17.2 | . | 19.1
COc1ccc(CNC(=O)Cn2nc(C(F)(F)F)c3c2CCC3)cc1 | 21.0 | 41.8* | 27.7 | 16.6 | 5.8 | 20.0 | 21.4
COc1ccc(-c2oc3ncnc(NCCN4CCOCC4)c3c2-c2ccc(OC)cc2)cc1 | 37.6 | 47.9* | 39.0 | 5.4 | 12.2 | -1.5 | 28.8*
Cc1ccnc(Sc2ccc([N+](=O)[O-])cc2[N+](=O)[O-])n1 | 25.8 | 59.2* | 39.7 | 7.4 | 16.1 | -15.1 | 52.7*
CCOC(=O)CSc1nnc(CNc2ccccc2Cl)n1-c1ccccc1 | 2.8 | 45.2* | 23.8 | . | -20.5 | -3.7 | 19.8
CC(=O)c1c(C)[nH]c(C(=O)NNC(=O)c2ccc(Br)cc2)c1C | 0.8 | -12.2 | 4.6 | -7.4 | 12.8 | . | .
